Compound activity as filed in PubChem BioAssay.
DT40 TDP1 CPT = DT40-hTDP1 cell growth loss with CPT; chicken DT40 Tdp1-/-;hTDP1 cells + 20 nM CPT, ATP luminescence, 48 h; Potency, µM (titrated, usually from 46.2 µM), inactives show at the top dose activity change, negative = growth inhibition, most hits filed as inhibitors; 12% of 420,000 active; also: nearly all actives have a fitted effect of over 55% in size
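Chicken DT40 Tdp1-/- cells stably complemented with human TDP1 were seeded at 400 cells/well in medium containing 20 nM camptothecin, exposed to pin-transferred compounds, and grown at 37 °C for at least 48 hr. Viability was read as ATP luminescence.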
DT40 TDP1 no CPT = qHTS for Inhibitors of human tyrosyl-DNA phosphodiesterase 1 (TDP1): qHTS in cells in absence of CPT. DT40 Tdp1-/- hTDP1 cells, no CPT, ATP luminescence, 48 h. Potency, µM (top dose mostly 46.2 µM), without a hit: at the highest dose activity change, negative = growth inhibition, most hits filed as inhibitors. 15% of 420,000 active. AID 686978, 2013; also: nearly all actives have a fitted effect of over 55% in size
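Chicken DT40 Tdp1-/- cells stably complemented with human TDP1 were seeded at 400 cells/well with DMSO in place of 20 nM camptothecin. After compound pinning, cells grew at least 48 hr at 37 °C; viability read by CellTiter-Glo luminescence.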
HT1080 IDH1KD tx = HT-1080 IDH1 knockdown cell toxicity (counter line); HT-1080 IDH1 knockdown viability, ATP luminescence, 48 h; Potency, µM (highest dose often 46.1 µM), inactives show at the highest dose activity, negative = toxicity, hits mostly cytotoxic; 2% of 360,000 active; AID 686971;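 also: 0% = DMSO wells and -100% = cell-free medium wells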
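Knockdown cells (IDH1KD HT-1080) received compounds 2 h after plating at 750 cells/well and were kept 48 h at 37 °C in 5% FBS RPMI. A CellTiter-Glo luminescence read gave % activity for curve fitting.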
KB-V1 MDR tox = kills drug-selected multidrug resistant KB-V1 cells; KB-V1 MDR cells viability, CellTiter-Glo, 72 h; Potency, µM (top dose mostly 46.1 µM), hits mostly cytotoxic; 3.4% of 400,000 active; AID 1347076; also: nearly all actives have a fitted effect of over 60% in size
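Drug-selected KB-V1 cells, grown in DMEM lacking phenol red with 10% FBS, receive compound titrations; after three days at 37 degrees C, surviving cell ATP is quantified by CellTiter-Glo luminescence and responses normalized and curve-fitted.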
KB-3-1 cytotox = kills parental KB-3-1 adenocarcinoma cells | 1.4% of 400,000 active | Potency, µM (doses to about 46.1 µM), most hits filed as cytotoxic | KB-3-1 viability, CellTiter-Glo ATP luminescence, 72 h; also: nearly all actives have a fitted effect of over 60% in size
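Multi-concentration cytotoxicity screen in KB-3-1 cells grown in DMEM lacking phenol red with 10% FBS. After 72 h at 37 °C with compound, ATP-dependent luminescence was recorded.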
HT1080-NT tox = kills 2HG-producing HT-1080-NT fibrosarcoma cells | HT-1080-NT fibrosarcoma viability, CellTiter-Glo ATP luminescence, 48 h | 1.6% of 360,000 active | Potency, µM (top dose mostly 46.1 µM), inactives show top-dose activity, negative = less viability, hits mostly cytotoxic | AID 686970;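 also: NT is the 2HG producing partner of a matched IDH1 knockdown line; 0% = DMSO-treated cells and -100% = media-only wells without cells; nearly all actives have a fitted effect of over 55% in size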
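HT-1080-NT fibrosarcoma cells (2HG-overproducing), 750 cells/well in RPMI with 5% FBS, dosed after 2 h and incubated 48 h at 37C. CellTiter-Glo luminescence normalized to DMSO and no-cell wells; concentration-response curves fitted and classed.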
* marks the source's active call; other numbers are inactive results. Sampled rows, rich in hits. Any-hit rate of the full collection: about 19%. Calls follow the shape of the dose curve; as a rule, active = well fitted curve in the direction sought with a large enough effect; inconclusive = small, poorly fitted or top-dose-only effect, or another doubt; inactive = no such curve, though single readings can be large; an effect the other way counts as inactive or inconclusive. Unless noted, % is scaled to controls: 0 for no effect and ±100 for the full control effect; potency is read from the fitted curve at half-maximal effect.

Cc1ccc2c(c1)C(=O)C(=O)N2Cc1ccc(C(F)(F)F)cc1 was read as DT40 TDP1 CPT 0.92µM*, DT40 TDP1 no CPT 1.03µM*, HT1080 IDH1KD tx -1.2%, KB-V1 MDR tox inconclusive, KB-3-1 cytotox inconclusive and HT1080-NT tox -4.7%.
For O=C(Cc1ccccc1)n1nc(-c2ccco2)nc1SCc1ccccc1 the results were DT40 TDP1 CPT inconclusive, DT40 TDP1 no CPT inconclusive, HT1080 IDH1KD tx 0.6%, KB-V1 MDR tox inconclusive, KB-3-1 cytotox inactive and HT1080-NT tox 14.3%.
Cc1ccc(NC(=O)Cn2c(SCc3ccc(F)cc3)nc3cccnc32)cc1F was read as DT40 TDP1 CPT -28.2% and DT40 TDP1 no CPT -25.7%.
For CCOc1ccc(C(=O)Nc2nnc(SCc3cc(=O)n4ccccc4n3)s2)cc1 the results were DT40 TDP1 CPT 2.4% and DT40 TDP1 no CPT -4.2%.
CCN(CC)S(=O)(=O)c1ccc2c(c1)N(CC(=O)NCc1ccccc1)C(=O)C1CCCCN21 (stereo not drawn) was read as DT40 TDP1 CPT inconclusive, DT40 TDP1 no CPT -10.5%, KB-V1 MDR tox inactive and KB-3-1 cytotox inactive.
CCC1OC(C(C)C)Cc2[nH][nH]c(=O)c21 (stereo not drawn) was read as DT40 TDP1 CPT -17.7%, DT40 TDP1 no CPT -17.6%, HT1080 IDH1KD tx 16.1%, KB-V1 MDR tox inactive, KB-3-1 cytotox inactive and HT1080-NT tox 20.0%.
`Cc1ccc(-c2nc(SCC(=O)N3CCc4ccccc43)c3c(=O)n(C)c(=O)n(C)c3n2)cc1` gave DT40 TDP1 CPT -3.1%, DT40 TDP1 no CPT -7.8%, KB-V1 MDR tox inactive and KB-3-1 cytotox inactive.
For CCc1noc(C)c1C(=O)Nc1nc(-c2ccc(NC(C)=O)cc2)cs1 the results were DT40 TDP1 CPT 16.4µM*, DT40 TDP1 no CPT 20.6µM*, HT1080 IDH1KD tx 8.3%, KB-V1 MDR tox inconclusive, KB-3-1 cytotox inactive and HT1080-NT tox 8.0%.
`COC(=O)N1CCC2(CCCN(C(=O)Nc3cccc(F)c3)C2)CC1` gave DT40 TDP1 CPT -0.1% and DT40 TDP1 no CPT -4.0%.
Cc1cc(-c2nn(-c3ccccc3F)cc2CNCCc2cnccn2)c(C)s1 was read as DT40 TDP1 CPT inconclusive, DT40 TDP1 no CPT -28.3%, HT1080 IDH1KD tx -22.6%, KB-V1 MDR tox inconclusive, KB-3-1 cytotox inactive and HT1080-NT tox -13.0%.
`CCOc1ccc(NC(=O)CCS(=O)(=O)c2ccc(Br)cc2)cc1` gave DT40 TDP1 CPT inconclusive, DT40 TDP1 no CPT 23.1µM*, HT1080 IDH1KD tx 3.7%, KB-V1 MDR tox inactive, KB-3-1 cytotox inactive and HT1080-NT tox 4.1%.
CN1CCC(N(C)S(=O)(=O)c2ccc(NC(=O)c3ccc(S(=O)(=O)N(C)C)cc3)cc2)CC1 was read as DT40 TDP1 CPT -0.3%, DT40 TDP1 no CPT -27.0%, HT1080 IDH1KD tx 15.9%, KB-V1 MDR tox inactive, KB-3-1 cytotox inactive and HT1080-NT tox 5.5%.
COc1cc2[nH]c(=O)n(CCCCCC(=O)N3CCN(c4ccc(Cl)cc4)CC3)c(=O)c2cc1OC was read as DT40 TDP1 CPT inconclusive, DT40 TDP1 no CPT 7.31µM*, KB-V1 MDR tox inactive and KB-3-1 cytotox inactive.
Screening O=C(NCc1ccc(F)cc1)c1noc2c1CCCCC2 returned DT40 TDP1 CPT -13.1%, DT40 TDP1 no CPT -19.2%, HT1080 IDH1KD tx 0.9%, KB-V1 MDR tox 16.4µM*, KB-3-1 cytotox inactive and HT1080-NT tox 8.2%.
CCCOc1ccccc1C(=O)N1CCCCC1CCN1CCCCC1 (stereo not drawn) was read as DT40 TDP1 CPT -5.5% and DT40 TDP1 no CPT -5.0%.
Screening Cc1cc(OC(C)C(=O)N(Cc2ccco2)Cc2ccccc2F)cc(C)c1Cl (stereo not drawn) returned DT40 TDP1 CPT 20.6µM* and DT40 TDP1 no CPT 13µM*.
`CCOC(=O)c1c(-c2ccccc2)csc1NC(=O)c1cc(S(=O)(=O)N2CCOCC2)ccc1C` gave DT40 TDP1 CPT 7.31µM*, DT40 TDP1 no CPT inconclusive, HT1080 IDH1KD tx 3.4%, KB-V1 MDR tox inactive, KB-3-1 cytotox inactive and HT1080-NT tox -1.0%.
For CC(C)(C)C(=O)NC(=S)NNC(=O)c1ccc(-c2ccccc2)cc1 the results were DT40 TDP1 CPT 3.26µM*, DT40 TDP1 no CPT 2.06µM*, HT1080 IDH1KD tx 7.31µM*, KB-V1 MDR tox 9.2µM*, KB-3-1 cytotox inconclusive and HT1080-NT tox 8.2µM*.
`Cc1ccc2c(c1)C(=O)C(=O)N2Cc1ccc(OC(C)C)cc1` gave DT40 TDP1 CPT 0.0073µM*, DT40 TDP1 no CPT 0.058µM*, KB-V1 MDR tox inconclusive and KB-3-1 cytotox inconclusive.
`CCSc1nnc2c(n1)OC(CC)N(C(C)=O)c1ccccc1-2` (stereo not drawn) gave KB-V1 MDR tox inactive and KB-3-1 cytotox inactive.
Screening C[C@@H]1CCCCO[C@@H](CN(C)S(=O)(=O)c2cn(C)cn2)[C@@H](C)CN([C@H](C)CO)C(=O)c2cc(NC(=O)Nc3ccc(C(F)(F)F)cc3)ccc2O1 returned DT40 TDP1 CPT -10.4%, DT40 TDP1 no CPT -14.8%, HT1080 IDH1KD tx 11.5%, KB-V1 MDR tox inactive, KB-3-1 cytotox inactive and HT1080-NT tox -12.3%.
COc1cccc(NC(=O)c2cccc(C(=O)Nc3cccc(OC)c3)n2)c1 was read as DT40 TDP1 CPT 4.7%, DT40 TDP1 no CPT -16.1%, HT1080 IDH1KD tx 0.9%, KB-V1 MDR tox inactive, KB-3-1 cytotox inactive and HT1080-NT tox -1.9%.
`CC1(C(=O)NS(=O)(=O)c2ccc(F)cc2F)CCN1C(=O)C1(c2ccc(Cl)cc2)CCC1` (stereo not drawn) gave DT40 TDP1 CPT -34.4%, DT40 TDP1 no CPT -18.3%, HT1080 IDH1KD tx -23.3%, KB-V1 MDR tox inconclusive, KB-3-1 cytotox inconclusive and HT1080-NT tox -11.9%.
Screening CCOC(=O)Cc1ccc(Nc2nc(NCc3ccccc3)nc3ccsc23)cc1 returned DT40 TDP1 CPT 23.1µM*, DT40 TDP1 no CPT 14.6µM*, HT1080 IDH1KD tx -13.3%, KB-V1 MDR tox inconclusive, KB-3-1 cytotox inconclusive and HT1080-NT tox -20.2%.
